Measured values from PubChem BioAssay (NCI).
This is part of a sample that, as a whole, favours compounds with a hit. Of some 79,000 tested, about 15% had one in any assay. No stated cut-off is given here; in the data, active means growth inhibition above about 70%; inactive means the rest.

Experiments:
[1] = NCI Yeast Anticancer Drug Screen. Data for the rad50 strain (AID 155);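 further: 0% = growth of vehicle-only cultures of the same strain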; conditions: S. cerevisiae rad50 strain growth inhibition; at 50.0 µM; active compounds read high
Procedure, shortened: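 Yeast carrying a defined DNA repair defect were exposed to test compounds, and growth was compared with vehicle-treated controls to give percent inhibition.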

[2] = NCI Yeast Anticancer Drug Screen. Data for the mec2-1 strain (AID 157); conditions: S. cerevisiae mec2-1 strain, at 50.0 µM, active compounds read high
Procedure, shortened: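 Mutant yeast (mec2-1) grown with compound; growth inhibition relative to vehicle control reported.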

[3] = NCI Yeast Anticancer Drug Screen. Data for the sgs1 mgt1 strain (AID 161);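 further: 0% = growth of cultures given vehicle only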; conditions: S. cerevisiae sgs1 mgt1 strain, at 50.0 µM, active compounds read high
Procedure, shortened: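 This yeast growth screen uses a strain with defined DNA-repair lesions; compound-treated growth is compared with vehicle-treated growth.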

[4] = NCI Yeast Anticancer Drug Screen. Data for the cln2 rad14 strain (AID 165);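 further: 0% = growth equal to vehicle treated cultures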; conditions: S. cerevisiae cln2 rad14 strain, at 50.0 µM, active compounds read high
Procedure, shortened: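 Readout is yeast growth inhibition versus vehicle-treated controls, using a strain with cln2 and rad14 alterations exposed to compound.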

[5] = NCI Yeast Anticancer Drug Screen. Data for the bub3 strain (AID 167); conditions: S. cerevisiae bub3 mutant strain, at 50.0 µM, active compounds read high
Procedure, shortened: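 Compounds were applied to a genetically altered yeast strain carrying a cell-cycle control defect. Growth inhibition was scored against vehicle-treated controls.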

[6] = NCI Yeast Anticancer Drug Screen. Data for the mlh1 rad18 strain (AID 175); conditions: S. cerevisiae mlh1 rad18 strain growth inhibition; at 50.0 µM; active compounds read high
Procedure, shortened: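 Genetically defined yeast (DNA repair-deficient) exposed to compounds; growth inhibition determined relative to vehicle.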

Measured: growth inhibition

O=C1CC(SC(=S)N2CCCCC2)C(=O)N1c1ccccc1 (stereo unspecified)
inactive: [1] -19.6% | [2] 7.55% | [3] -2.55% | [4] -30.2% | [5] 7.25% | [6] 13.2%

COc1ccc(NC(=O)C(=O)NNC(=O)c2sc(NNC(C)=O)nc2C)c([N+](=O)[O-])c1
inactive: [1] 27.3% | [2] -10.7% | [3] 39.2% | [4] 8.4% | [5] 20.6% | [6] 5.3%

CCOC(=O)c1cccc(C(=O)OCC)n1
inactive: [1] 4.75% | [2] -2.35% | [3] 11.8% | [4] -1.65% | [5] 18.7% | [6] -14.6%

CCCCOC(=O)c1c2nc3c(C(=O)OCCCC)ccc(C)c3oc-2c(C)c(=O)c1NC(C)=O
inactive: [1] 19.4% | [2] 5.1% | [3] 6.95% | [4] 4.9% | [5] -5.3% | [6] 5.2%

CSc1ncc(C=O)n1Cc1ccccc1
inactive: [1] -4.35% | [2] 6.7% | [3] 0.3% | [4] -34.5% | [5] 2.15% | [6] 5.6%

CCCCCCCCOC(=O)CO
inactive: [1] 23.8% | [2] -30.1% | [3] 17.8% | [4] 5.35% | [5] 3.1% | [6] 12.3%

COc1ccc(C(C)=O)c(OC(C)=O)c1OC(C)=O
inactive: [1] 4.05% | [2] 0.95% | [3] 6.25% | [4] 10% | [5] 5.8% | [6] 17.2%

COc1cc(-c2c(C)oc(C)c2C(C)=O)ccc1OCc1ccccc1
inactive: [1] 9.6% | [2] -1.95% | [3] -9.1% | [4] 11.8% | [5] 14.8% | [6] 14.4%

CCOC(=O)C12CCC(=O)CC1(O)CCC1(C2)OCCCO1 (stereo unspecified)
inactive: [1] 10.1% | [2] -15.9% | [3] -17.9% | [4] -21.8% | [5] 10.9% | [6] 3.85%

O=c1cc(-c2ccccc2)nc(/C=C(\O)c2ccncc2)n1-c1ccccc1
inactive: [1] -4.25% | [2] -18.9% | [3] 0.4% | [4] 10.1% | [5] 15.5% | [6] -8.15%

CCOC(=O)c1ccccc1C(=O)c1ccccc1O
inactive: [1] -5.8% | [2] -18% | [3] -1.6% | [4] -0.45% | [5] -5.45% | [6] 18.4%

O/N=C1/CCCCC1NO (stereo unspecified)
inactive: [1] -17.9% | [2] -22.9% | [3] -32.2% | [4] 15.7% | [5] -10.8% | [6] -19.7%

COc1cc(N=C(N)N=C(N)N)c2ncccc2c1
inactive: [1] -3.1% | [2] -18.1% | [3] -11.9% | [4] -41% | [5] -3.75% | [6] -13.2%

CCC(=O)C1CCCCN1 (stereo unspecified)
inactive: [1] 10.7% | [2] 17.1% | [3] -11.1% | [4] -48.4% | [5] -3.15% | [6] 3%

COC(=O)c1cc(=O)[nH]c(=O)[nH]1
inactive: [1] -10.6% | [2] -12.8% | [3] -15.8% | [4] 9.45% | [5] -13.5% | [6] -15.9%

OC1CCCN(Cc2ccccc2)C1 (stereo unspecified)
inactive: [1] 9.3% | [2] -15.7% | [3] 8.55% | [4] 4.5% | [5] 11.3% | [6] 7.35%

Cc1cc(Cl)nc2ccc([N+](=O)[O-])cc12
inactive: [1] 5.35% | [2] 6.3% | [3] -5.35% | [4] -18.1% | [5] 14.2% | [6] 5.5%

O=C(NNC(=O)c1ccncc1)c1ccncc1
inactive: [1] -22.9% | [2] 1.2% | [3] -9.45% | [4] -30.3% | [5] -2.4% | [6] -23.9%

O=C1CCCCCCCCCCC1Cc1cc(O)c(CC2CCCCCCCCCCC2=O)cc1O (stereo unspecified)
inactive: [1] -1.2% | [2] 3% | [3] -5.95% | [4] -12.9% | [5] -5.8% | [6] -12.8%

CC(=O)NCC(OC(C)=O)c1ccc2c(c1)[nH]c1ccccc12 (stereo unspecified)
inactive: [1] 17.1% | [2] -6.5% | [3] -3.3% | [4] 10.1% | [5] 11.2% | [6] 31.2%

O=C1c2ccccc2C(c2ccccc2)C1c1ccccc1 (stereo unspecified)
inactive: [1] 22.8% | [2] 15.9% | [3] 17.6% | [4] -16.6% | [5] 20.6% | [6] 0.8%
